According to PubChem BioAssay (Tox21):
Results filed as inconclusive are left out. A number with no mark means an inactive call. Unless noted, the call rests on the fitted dose curve.

target: Vitamin D3 receptor (Homo sapiens) (UniProt P11473); assay: qHTS assay to identify small molecule agonists of the vitamin D receptor (VDR) signaling pathway (AID 743222); details: HEK293T VDR-UAS-bla, beta-lactamase FRET ratio, 16 h; series mostly up to 63.5 µM; activation: at the top concentration
Outline: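 Agonist activity measured in VDR-bla reporter cells. Exposure 16 h, 37C, 5% CO2; detection by B/G FRET substrate, 2 h RT.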
On the % scale 0 is the no-effect control and ±100 the full control effect.

Sequence of Vitamin D3 receptor (Homo sapiens) (P11473 whole entry, looked up): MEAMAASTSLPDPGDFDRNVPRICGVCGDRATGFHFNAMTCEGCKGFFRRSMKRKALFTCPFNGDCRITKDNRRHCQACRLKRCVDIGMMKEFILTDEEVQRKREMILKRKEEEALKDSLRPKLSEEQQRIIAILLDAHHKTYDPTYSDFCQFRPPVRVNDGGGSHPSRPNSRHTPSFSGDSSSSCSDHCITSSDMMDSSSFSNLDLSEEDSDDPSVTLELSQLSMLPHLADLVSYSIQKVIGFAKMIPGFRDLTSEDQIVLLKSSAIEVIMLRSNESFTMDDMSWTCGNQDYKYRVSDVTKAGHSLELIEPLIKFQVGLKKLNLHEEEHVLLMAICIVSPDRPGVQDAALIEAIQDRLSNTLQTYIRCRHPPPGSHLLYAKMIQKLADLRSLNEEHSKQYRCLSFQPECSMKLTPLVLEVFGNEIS

First: CCCCCCCCCCCBr
Second: CCCCCCCCCCCCCCCC/C=C/C1CC(=O)OC1=O (stereo not drawn)
The “activation” value of the first is lower: -10.1% for the first, -0.652% for the second.

Going from `COC(=O)c1cc(Cl)c(NC(C)=O)cc1OC` to `COC(=O)c1ccc(C(=O)O)cc1`, the “activation” value rises from -2.39% to 4.12%.

Compared with `O=P(O)(O)C(O)(Cc1cccnc1)P(=O)(O)O`, `CC(C)(C)OC(=O)c1ccccc1C(=O)O` is higher in “activation” value: -1.67% for the first, 3.54% for the second.

Going from `CC(=O)SCC(CC(=O)c1ccc(C)cc1)C(=O)O` (stereo not drawn) to `CC(=O)SC[C@@H](C)C(=O)N1CCC[C@H]1C(=O)N[C@@H](Cc1ccccc1)C(=O)O`, the “activation” value rises from 0.518% to 6.4%.

Going from `O=C(CCBr)N1CCN(C(=O)CCBr)CC1` to `CN1CCN(C(=O)C2CCCCC2)CC1`, the “activation” value falls from 5.71% to 2.09%.

Compared with `O=C(O)CCC(=O)Nc1ccc(S(=O)(=O)Nc2nccs2)cc1`, `Cc1ccccc1OCC(=O)O` is higher in “activation” value: 2.71% for the first, 11.9% for the second.

Compared with `CCN1CCN(C(=O)N[C@@H](C(=O)N[C@@H]2C(=O)N3[C@@H]2SC(C)(C)[C@H]3C(=O)O)c2ccccc2)C(=O)C1=O`, `CC(C)C(=O)Nc1cccc(C2CN3CCSC3=N2)c1` (stereo not drawn) is lower in “activation” value: 4.02% for the first, 3.55% for the second.

First: CCCCC(O)/C=C(C)/C=C/C=C/C(=O)N1CCCC1=O (stereo not drawn)
Second: C[C@H]1COc2c(C3(N)CC3)c(F)cc3c(=O)c(C(=O)O)cn1c23
The “activation” value of the first is higher: 3.27% for the first, 0.965% for the second.

Compared with `Cc1cc(C)c(C)c(C)c1`, `Cc1ccccc1C#N` is lower in “activation” value: 2.37% for the first, -6.46% for the second.

Compared with `CC1(C)C(=O)C(C)(C)C1=O`, `CC1(C)CC(N)CC(C)(C)N1` is higher in “activation” value: 0.621% for the first, 1.07% for the second.

First: CC(=O)c1ccc(O)c(C(N)=O)c1
Second: CCCCc1ccc(Cl)cc1
The “activation” value of the first is higher: 8.23% for the first, -1.17% for the second.

With `O=C(O)/C=C(\CC(=O)O)C(=O)O` the “activation” value was -1.04%.

Going from `C=C(C)C(=O)OCCOC1CC2CC1C1C=CCC21` (stereo not drawn) to `CCOCCOCCOC(C)=O`, the “activation” value rises from 1.26% [at 81.1 µM] to 5.2% [at 81.1 µM].

Compared with `CCCCCCCCC1CO1` (stereo not drawn), `CCN(CC)CC` is lower in “activation” value: 3.64% [at 81.1 µM] for the first, 0.546% [at 81.1 µM] for the second.

With `C/C=C(\C)C=O` the “activation” value was -0.296% [at 81.1 µM].

In the case of `CCCCCCCCCCCCCCCC(=O)OC`, the “activation” value is reported as -8.27% [at 29.5 µM].

target: Vitamin D3 receptor (Homo sapiens) (UniProt P11473); assay: qHTS assay to identify small molecule antagonists of the vitamin D receptor (VDR) signaling pathway (AID 743223; active means well fitted inhibition curve with a large enough effect in the signal ratio in the repeat runs, not every such curve was filed as active; the % refers to the signal ratio); details: VDR-UAS-bla HEK293T, beta-lactamase FRET ratio, 16 h; series mostly up to 61 µM; activity change, negative = inhibition: at the top concentration
Outline: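 VDR-bla cells were treated with compound plus 3 nM final 1alpha,25-dihydroxyvitamin D3 for 16 h at 37C. Beta-lactamase reporter read by B/G FRET substrate fluorescence after 2 h at room temperature. qHTS format.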

First: CCCCCCCCCCCBr
Second: O=C(CCBr)N1CCN(C(=O)CCBr)CC1
The “activity change, negative = inhibition” value of the first is higher: 27.4% for the first, 11.1% for the second.

Going from `O=C(O)P(=O)(O)O` to `O=C(O)/C=C(\CC(=O)O)C(=O)O`, the “activity change, negative = inhibition” value rises from -2.49% to 2.11%.

Going from `COC(=O)c1cc(Cl)c(NC(C)=O)cc1OC` to `COC(=O)c1ccc(C(=O)O)cc1`, the “activity change, negative = inhibition” value falls from 2.81% to -5.78%.

First: O=P(O)(O)C(O)(Cc1cccnc1)P(=O)(O)O
Second: CC(C)(C)OC(=O)c1ccccc1C(=O)O
The “activity change, negative = inhibition” value of the first is higher: 1.29% for the first, -8.19% for the second.

First: CC(=O)SCC(CC(=O)c1ccc(C)cc1)C(=O)O (stereo not drawn)
Second: CC(=O)SC[C@@H](C)C(=O)N1CCC[C@H]1C(=O)N[C@@H](Cc1ccccc1)C(=O)O
The “activity change, negative = inhibition” value of the first is lower: -14.8% for the first, -10.4% for the second.

Compared with `O=C(O)CCC(=O)Nc1ccc(S(=O)(=O)Nc2nccs2)cc1`, `CCN1CCN(C(=O)N[C@@H](C(=O)N[C@@H]2C(=O)N3[C@@H]2SC(C)(C)[C@H]3C(=O)O)c2ccccc2)C(=O)C1=O` is lower in “activity change, negative = inhibition” value: -0.0179% for the first, -21.6% for the second.

Compared with `CN1CCN(C(=O)C2CCCCC2)CC1`, `CC(C)C(=O)Nc1cccc(C2CN3CCSC3=N2)c1` (stereo not drawn) is lower in “activity change, negative = inhibition” value: -4.72% for the first, -10.1% for the second.

First: CCCCC(O)/C=C(C)/C=C/C=C/C(=O)N1CCCC1=O (stereo not drawn)
Second: C[C@H]1COc2c(C3(N)CC3)c(F)cc3c(=O)c(C(=O)O)cn1c23
The “activity change, negative = inhibition” value of the first is lower: -28.5% for the first, -16.4% for the second.

Compared with `Cc1cc(C)c(C)c(C)c1`, `Cc1ccccc1C#N` is lower in “activity change, negative = inhibition” value: -3.62% for the first, -26% for the second.

Compared with `CC1(C)C(=O)C(C)(C)C1=O`, `CN(C)c1cc(NC(=O)CNC(C)(C)C)c(O)c2c1C[C@H]1C[C@H]3[C@H](N(C)C)C(=O)C(C(N)=O)=C(O)[C@@]3(O)C(=O)C1=C2O` is lower in “activity change, negative = inhibition” value: -0.618% for the first, -4.63% for the second.

First: CCCCCCCCC1CO1 (stereo not drawn)
Second: CCN(CC)CC
The “activity change, negative = inhibition” value of the first is lower: -15.4% [at 78.8 µM] for the first, 19.4% [at 78.8 µM] for the second.

With `C/C=C(\C)C=O` the “activity change, negative = inhibition” value was 0.33% [at 78.8 µM].

With `CCCCCCCCCCCCCCCC(=O)OC` the “activity change, negative = inhibition” value was 2.86% [at 28.5 µM].
